Assay results reported in PubChem BioAssay AID602362 (National Center for Advancing Translational Sciences (NCATS), 2012).
This is one part of the list. Records with an inconclusive call do not appear. Calls of active or inactive are those of the source. Calls follow the shape of the dose curve; as a rule, active = well fitted inhibition curve with a large enough effect; inconclusive = small, poorly fitted or top-dose-only effect; inactive = no such curve, though single readings can be large or run the other way.

These compounds were tested against 4'-phosphopantetheinyl transferase Sfp (Bacillus subtilis (strain 168)) (UniProt P39135) (assay: qHTS Assay for Inhibitors of Bacillus subtilis Sfp phosphopantetheinyl transferase (PPTase): Gel Based Assay). Conditions: purified Sfp PPTase, gel-based product detection.
Excerpt: The covalent attachment of a phosphopantetheinyl (4'-PP) arm to a variety of synthases and other proteins is a key posttranslational protein modification. The 4'-PP is installed on the proteins post-translationally from coenzyme A (CoA) on a conserved serine residue by action of phosphopantetheinyl transferase (PPTase) enzymes. Phosphopantetheinylation is essential for synthase activity, and removal of the PPTase gene precludes natural product synthesis in microorganisms, or in the case of fatty acid biosynthesis, renders the organism unviable. PPTase enzymes belong to a distinct structural superfamily. Within bacteria, these enzymes are grouped into two classes based upon primary structure, the AcpS-Type and Sfp-Type PPTases. […]
In search of small molecule Sfp-PPTase inhibitors, a fluorescence quenching assay was developed for detection of Bacillus subtilis Sfp-PPTase enzymatic activity in a miniaturized high-throughput format. […]
In this assay, compounds were evaluated by monitoring of fluorescence transfer to whole carrier protein substrates via polyacrylamide gel electrophoresis. […]
The SDS-PAGE based assay detects the direct incorporation of a fluorescent label into a carrier protein substrate. […] The images are analysed by fluorescent densometry using the ImageJ software package available from the NIH.
`Cc1cc(C)nc(NC(=S)N2CCN(c3ccc(Cl)cc3C(F)(F)F)CC2)c1` was tested, and the Potency was 1.07 µM (active). In the case of `COc1ccnc(NC(=S)N2CCN(c3ncc(C(F)(F)F)cc3Cl)CC2)c1`, the Potency is reported as 2.14 µM (active).
